Data published in PubChem BioAssay (Tox21).
Inconclusive results are not listed. A call without a number means that no potency is given here. Values without a mark were called inactive. Active and inactive are the calls of the source. The call rests on the fitted dose curve; in most records, active means well fitted curve in the direction sought with a large enough effect in the repeat runs; inconclusive means weak or mixed curves; inactive means no such curve, though single readings can be large; an effect the other way counts as inactive or inconclusive.

Legend:
[1] = A CellTox Green Cytotoxicity Assay to monitor cytotoxicity in HEK293 cells - 40 hour (AID 1224871); further: nearly all actives have a fitted effect of over 45% in size
Method in brief: (§1)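 Real-time, in one plate: 600 HEK293 cells/well with dead-cell DNA dye, pinned compound after 5 h, 37 C incubation over 40 h; viable cells give no appreciable fluorescence.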

[2] = qHTS RealTime-Glo MT Cell Viability Assay in HEK293 cells - 16 hour (AID 1224872); further: nearly all actives have a fitted effect of over 50% in size; on activity change, negative = cytotoxicity: top concentration of the series differs between compounds
Method in brief: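 Reads taken at 0, 8, 16, 24, 32 and 40 h from the same wells. HEK293 cells (600/well) carried RealTime-Glo reagents from seeding, with compound added after a 5 h settle at 37 C.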

[3] = qHTS RealTime-Glo MT Cell Viability Assay in HepG2 cells - 8 hour (AID 1224873); further: nearly all actives have a fitted effect of over 55% in size
Method in brief: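 HepG2 cells mixed with RealTime-Glo MT reagents (NanoLuc plus cell-permeant prosubstrate) were seeded at 600 cells/well, incubated 5 h at 37 C/5% CO2, then pinned with compounds in DMSO; nonlytic luminescence tracked viability during 40 h treatment.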

[4] = qHTS RealTime-Glo MT Cell Viability Assay in HEK293 cells - 40 hour (AID 1224874); conditions: RealTime-Glo luminescence; max response: active compounds read low; further: nearly all actives have a fitted effect of over 50% in size
Method in brief: (§2)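 Kinetic, non-lysing viability readout. Seed HEK293 (600/well) with reagent, incubate 5 h at 37 C/5% CO2, pin 23 nL compound in DMSO, incubate at 37 C, read luminescence at 0, 8, 16, 24, 32, 40 h.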

[5] = A CellTox Green Cytotoxicity Assay to monitor cytotoxicity in HEK293 cells - 24 hour (AID 1224875); further: nearly all actives have a fitted effect of over 45% in size; on activity change: series mostly up to about 77 µM
Method in brief: as §1

[6] = A CellTox Green Cytotoxicity Assay to monitor cytotoxicity in HepG2 cells - 16 hour (AID 1224876); further: nearly all actives have a fitted effect of over 45% in size
Method in brief: (§3)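 Cytotoxicity was tracked as dead-cell DNA fluorescence in HepG2 cells treated with test compounds at 37 C; each time-point value comes from one kinetic series spanning 0, 8, 16, 24, 32 and 40 h.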

[7] = qHTS RealTime-Glo MT Cell Viability Assay in HepG2 cells - 32 hour (AID 1224877); further: nearly all actives have a fitted effect of over 55% in size
Method in brief: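 HepG2 suspension premixed with RealTime-Glo reagents is plated at 600 cells per well and left 5 h at 37 C/5% CO2. Compounds in DMSO then go in, and bioluminescence reflecting viable cell number is recorded over 40 h.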

[8] = A CellTox Green Cytotoxicity Assay to monitor cytotoxicity in HepG2 cells - 24 hour (AID 1224878); further: nearly all actives have a fitted effect of over 45% in size
Method in brief: as §3

[9] = A CellTox Green Cytotoxicity Assay to monitor cytotoxicity in HepG2 cells - 40 hour (AID 1224879); further: nearly all actives have a fitted effect of over 40% in size
Method in brief: as §3

[10] = qHTS RealTime-Glo MT Cell Viability Assay in HEK293 cells - 0 hour (AID 1224880); further: nearly all actives have a fitted effect of over 45% in size; on activity change, negative = cytotoxicity: top concentration of the series differs between compounds
Method in brief: as §2
Potency means the concentration at half of the fitted maximal effect.

Structure (SMILES) | Potency [1] | Potency [2] | Potency [3] | Potency [4] | Potency [5] | Potency [6] | Potency [7] | Potency [8] | Potency [9] | max response [4] [%] | Potency [10] | activity change, negative = cytotoxicity [10]
C[C@@H](NCCCc1cccc(C(F)(F)F)c1)c1cccc2ccccc12 | 23.9 µM (active) | 23.9 µM (active) | 23.9 µM (active) | 23.9 µM (active) | 23.9 µM (active) | 19 µM (active) | 16.9 µM (active) | 16.9 µM (active) | 15.1 µM (active) |  |  | 
O=[N+]([O-])c1ccccc1Nc1ccccc1 | inactive | inactive | inactive |  | inactive | inactive | inactive | inactive | inactive | 0.685 | inactive | 
NNc1nc(-c2ccc(N)cc2)cs1 | inactive | inactive | inactive | 21.9 µM (active) | inactive | inactive | inactive | inactive | inactive |  | inactive | 
CC(=O)SC[C@@H](Cc1ccccc1)C(=O)NCC(=O)OCc1ccccc1 | inactive | inactive | inactive |  | inactive | inactive | inactive | inactive | inactive | 0.0146 | inactive | 
O=[N+]([O-])c1cc([N+](=O)[O-])c2ccc(S(=O)(=O)O)cc2c1O | inactive | inactive | inactive |  | inactive | inactive | inactive | inactive | inactive | -17.1 | inactive | 
COc1cc(/C=C/C(=O)O[C@H]2CC[C@]34C[C@]35CC[C@]3(C)[C@@H]([C@H](C)CCC=C(C)C)CC[C@@]3(C)[C@@H]5CC[C@H]4C2(C)C)ccc1O | inactive | inactive | inactive |  | inactive | inactive | inactive | inactive | inactive | 1.32 | inactive | 
CCCCCOC(=O)CCCC | inactive | inactive | inactive |  | inactive | inactive | inactive | inactive | inactive | -0.909 | inactive | 
NC(=O)NS(=O)(=O)c1ccc(N)cc1 | inactive | inactive | inactive |  | inactive | inactive | inactive | inactive | inactive | 2.7 | inactive | 
Clc1ccc2n[nH]nc2c1 | inactive | inactive | inactive |  | inactive | inactive | inactive | inactive | inactive | 4.16 | inactive | 
CSc1ccc(C(=O)c2[nH]c(=O)[nH]c2C)cc1 | inactive | inactive | inactive |  | inactive | inactive | inactive | inactive | inactive | 2.74 | inactive | 
CC1=NC(C)OC1C (centres undefined) | inactive | inactive | inactive |  | inactive | inactive | inactive | inactive | inactive | 0.967 | inactive | 
ON=C1CCCC1 | inactive | 22.6 µM (active) | inactive | 22.6 µM (active) | inactive | inactive | inactive | inactive | inactive |  | inactive | 
CCCCCCCC[P+](CCCCCCCC)(CCCCCCCC)CCCCCCCC | 6.87 µM (active) | 4.87 µM (active) | 17.3 µM (active) | 0.194 µM (active) | 4.87 µM (active) | 12.2 µM (active) | 12.2 µM (active) | 9.71 µM (active) | 10.9 µM (active) |  |  | 
CCCCN1CCCC[C@H]1C(=O)Nc1c(C)cccc1C | inactive | inactive | inactive |  | inactive | inactive | inactive | inactive | inactive | -2.09 | inactive | 
CCC(C)Nc1ccc(NC(C)CC)cc1 (centres undefined) | 12.5 µM (active) | 4.45 µM (active) | 19.9 µM (active) | 3.97 µM (active) | 17.7 µM (active) | 35.3 µM (active) | 17.7 µM (active) | 22.3 µM (active) | 17.7 µM (active) |  | 19.9 µM (active) | 
Oc1cc2ccccc2c2ccccc12 | 15.5 µM (active) | 6.92 µM (active) | 11 µM (active) | 11 µM (active) | 19.5 µM (active) | 13.8 µM (active) | 11 µM (active) | 11 µM (active) | 11 µM (active) |  |  | 
O=C1C=CC(=O)N1c1ccc(Cc2ccc(N3C(=O)C=CC3=O)cc2)cc1 | 11 µM (active) | 17.4 µM (active) | 12.3 µM (active) | 12.3 µM (active) | 38.9 µM (active) | 13.8 µM (active) | 12.3 µM (active) | 11 µM (active) | 7.76 µM (active) |  |  | 

Structure (SMILES) | Potency [1] | Potency [2] | Potency [3] | Potency [4] | Potency [5] | Potency [6] | Potency [7] | Potency [8] | Potency [9] | max response [4] [%] | Potency [10] | activity change, negative = cytotoxicity [10]
[Cl][Au]([Cl])[Cl] | 21.9 µM (active) | 4.9 µM (active) | 49 µM (active) | 3.09 µM (active) | 21.9 µM (active) | 21.9 µM (active) | 9.77 µM (active) | 13.8 µM (active) | 7.76 µM (active) |  | inactive | 
C[n+]1cc2c3c(ccc2c2ccc4cc5c(cc4c21)OCO5)OCO3 | 0.465 µM (active) | 0.585 µM (active) | 0.737 µM (active) | 0.585 µM (active) | 0.737 µM (active) | 0.585 µM (active) | 0.928 µM (active) | 0.522 µM (active) | 0.657 µM (active) |  |  | -2.48% [at 15.8 µM]
Cc1cccc(CN2CCN(C(c3ccccc3)c3ccc(Cl)cc3)CC2)c1 (centres undefined) | inactive | inactive | inactive |  | inactive | inactive | inactive | inactive | inactive | -13.7 | inactive | 
NC(=O)CC[C@@H]1NC(=O)[C@H](Cc2ccccc2)NC(=O)[C@H](Cc2ccc(O)cc2)NC(=O)CCSSC[C@@H](C(=O)N2CCC[C@H]2C(=O)N[C@@H](CCCN=C(N)N)C(=O)NCC(N)=O)NC(=O)[C@H](CC(N)=O)NC1=O | inactive | inactive | inactive |  | inactive | inactive | inactive | inactive | inactive | 0.946 | inactive | 
O=C(O)c1c(Cl)cccc1Cl | inactive | inactive | inactive |  | inactive | inactive | inactive | inactive | inactive | 1.14 | inactive | 
CCCCC(CC)CN=C(N)NC(N)=NCCCCCCN=C(N)NC(N)=NCC(CC)CCCC (centres undefined) | 8.49 µM (active) | 6.74 µM (active) | 19 µM (active) | 4.25 µM (active) | 7.56 µM (active) | 8.49 µM (active) | 8.49 µM (active) | 9.52 µM (active) | 8.49 µM (active) |  |  | 
CCCCCCCC[N+](CCCCCCCC)(CCCCCCCC)CCCCCCCC | 19.5 µM (active) | 7.75 µM (active) | 24.5 µM (active) | 2.18 µM (active) | 15.5 µM (active) | 24.5 µM (active) | 24.5 µM (active) | 19.5 µM (active) | 24.5 µM (active) |  |  | 
CCCCN(CCCC)C(=O)N(CCCC)CCCC | inactive | inactive | inactive |  | inactive | inactive | inactive | inactive | inactive | -2.17 | inactive | 
O=c1c(-c2ccccc2)c1-c1ccccc1 | 5.35 µM (active) | 15.1 µM (active) | 23.9 µM (active) | 10.7 µM (active) | 5.35 µM (active) | inactive | 15.1 µM (active) | 10.7 µM (active) | 10.7 µM (active) |  | inactive | 
c1ccc(CSCc2ccccc2)cc1 | inactive | inactive | inactive |  | inactive | inactive | inactive | inactive | inactive | -5.29 | inactive | 
CCN(C(=O)c1cc(C)cc(OC[C@H](C)Nc2ccncc2)c1)C(C)C | inactive | inactive | inactive |  | inactive | inactive | inactive | inactive | inactive | -9.99 | inactive | 
CN(C)[C@@H]1C(=O)C(C(N)=O)=C(O)[C@@]2(O)C(=O)C3=C(O)c4c(O)ccc(Cl)c4[C@@H](O)[C@H]3C[C@@H]12 | inactive | inactive | inactive |  | inactive | inactive | inactive | inactive | inactive | -2.42 | inactive | 
CCOC(=O)O[C@H](C)OC(=O)c1ccc2c(c1)cc(C(=O)NC1CCN(C(C)C)CC1)n2Cc1cc(-c2ccc(Cl)s2)on1 | 18.2 µM (active) | 10.2 µM (active) | 16.2 µM (active) | 11.5 µM (active) | 20.4 µM (active) | 11.5 µM (active) | 10.2 µM (active) | 11.5 µM (active) | 10.2 µM (active) |  | inactive | 
CC(C)(C)c1ccc(C(=O)O)cc1 | inactive | inactive | inactive |  | inactive | inactive | inactive | inactive | inactive | -13.2 | inactive | 
CCC(C)(C)C1CCCCC1OC(C)=O (centres undefined) | inactive | inactive | inactive |  | inactive | inactive | inactive | inactive | inactive | 6.6 | inactive | 
CCCCCCCCCCCC[N+](C)(C)CCCCCCCCCCCC | 17.4 µM (active) | 11 µM (active) | 12.3 µM (active) | 3.89 µM (active) | 15.5 µM (active) | 9.77 µM (active) | 7.76 µM (active) | 7.76 µM (active) | 7.76 µM (active) |  | inactive | 
NNC(=O)c1cccc(C(=O)NN)c1 | inactive | inactive | inactive |  | inactive | inactive | inactive | inactive | inactive | -2.8 | inactive | 
